Bioassay records (PubChem)
Sampled rows, rich in hits. Any-hit rate of the full collection: about 4%.
HIF-2a block = blocks HIF-2a reporter activity | 786-0 RCC cells HIF-2a reporter, luciferase luminescence, overnight | inhibition, % at 18.8 µM | actives 0.72% (n = 360,000) | AID 624352;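 active = inhibition of the luminescence signal of 40% or more relative to plate controls, in a single-dose primary screen at 18.75 µM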
Peg3 promoter = reduces Peg3 promoter-driven luciferase expression in HeLa. HeLa PEG-Prom luciferase reporter, luminescence, overnight. inhibition, % at 20 µM. actives 1.7% (n = 360,000);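 active = inhibition of at least 50% at 20 µM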
TROY signal inh = blocks TROY-dependent signaling in reporter cells. Q293 LMP1-TROYcd NF-kB luciferase reporter, 4 h. inhibition, % at 10 µM. actives 0.98% (n = 360,000). AID 1347056;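 active = compounds whose plate-normalised and pattern-corrected inhibition of the luciferase reporter signal at the single screening dose is 50% or more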
EBV LMP1 NFkB = Epstein-Barr LMP1 NF-kappaB reporter inhibition. inhibition, % at 12.5 µM. AID 504558. actives 0.69% (n = 350,000). LMP1-induced NF-kappaB luciferase reporter cells, luminescence; in the data active = inhibition above about 41%;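 note: 0% = neutral control wells and 100% = reference inhibitor control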
MITF TRPM1 inh = inhibitors of MITF-driven TRPM1 promoter in melanoma cells | actives 0.83% (n = 330,000) | inhibition, % at 12.5 µM | AID 488899 | SK-MEL-5 TRPM1 promoter luciferase, 24 h;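 active = mean inhibition across replicates of 60% or more, whatever share of single replicates reaches that level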
TWEAK Fn14 block = inhibitors of TWEAK-Fn14 interaction signaling | TWEAK-stimulated Fn14 reporter cells, luciferase luminescence, 8 h | inhibition, % at 10 µM | actives 2% (n = 360,000); in the data active = inhibition above about 50%
* marks the source's active call; other numbers are inactive results; nt = no result given.

SMILES | HIF-2a block | Peg3 promoter | TROY signal inh | EBV LMP1 NFkB | MITF TRPM1 inh | TWEAK Fn14 block
CCCNC1=C(N(C(C)=O)c2cccc(F)c2)C(=O)c2ccccc2C1=O | 73* | 85* | 18 | 10 | 98* | 79*
CCOc1cccc(/C=N/NC(=O)c2ccc3c(c2)OCCO3)c1O | -85 | -22 | -26 | 7 | 4 | -21
CCCCn1c(N)c(N(CCOC)C(=O)c2oc3c(Cl)cccc3c2C)c(=O)[nH]c1=O | 14 | -6 | 18 | 0 | nt | 2
CCN1CCN(c2cc(C)c3cc(NC(=S)NCCN(C)C)ccc3n2)CC1 | -3 | -6 | 12 | -8 | -5 | -27
CCOc1cc([C@@H]2C[C@H]3CN(c4ccccc4)C(=O)[C@]34CCCN24)ccc1OC | 2 | 98* | 10 | -10 | 31 | 2
Cc1cccc(C(=O)N2CCN(c3ccc(C(F)(F)F)cn3)CC2)c1C | 19 | 7 | 9 | 45* | 8 | -4
COc1ccc(-n2ncc3c(N4CCN(c5cc(C)ccc5C)CC4)ncnc32)cc1 | 2 | 8 | -11 | 1 | -4 | -18
COc1ccc(C(=O)C(CCC(CNC(C)(C)C)C(=O)c2ccc(OC)cc2)CNC(C)(C)C)cc1 (stereo not drawn) | 45* | 105* | 0 | 9 | 95* | 17
NC(=O)c1ccsc1NC(=O)COC(=O)c1cccnc1Cl | -6 | 9 | -48 | 5 | 3 | -30
CC(C)Nc1ncnc2c1ncn2[C@H]1CN(Cc2ccc(F)cc2)C[C@@H](CO)O1 | -10 | -8 | 7 | nt | nt | 6
O=C(CCN1C(=O)/C(=C/c2ccccc2Cl)SC1=S)N1CCCC1 | -11 | 73* | -27 | 5 | 41 | 37
CC(C)n1cc(/C=N/Nc2ccc(C(=O)O)cc2)c2ccccc21 | -12 | -56 | 62* | 5 | -3 | 81*
Cc1cc(Br)ccc1SCC(=O)OC/C(O)=C(\C#N)c1nc2ccccc2[nH]1 | 0 | 37 | -19 | -13 | 10 | -5
COCC(C)NC(=O)CCS(=O)(=O)c1nc(-c2ccc(OC)cc2)cc(C(F)(F)F)n1 (stereo not drawn) | 94* | 110* | 46 | -23 | 7 | 86*
COc1ccc(CC(=O)Nc2cccc(-c3nnc(-c4ccco4)o3)c2)cc1 | -17 | 22 | -31 | 12 | 4 | 33
CCCCNS(=O)(=O)CCNCCc1ccccc1 | -5 | 7 | 10 | 1 | -10 | -13
COc1ccc(-n2c(-c3ccc(Br)cc3)c[n+]3c2CCc2ccccc2-3)cc1 | 14 | 19 | 38 | 38 | 98* | 18
COc1ccc(N2CCN(C(=O)c3ccc(CS(=O)(=O)c4ccccc4C)o3)CC2)cc1 | 22 | 2 | 6 | 5 | nt | -5
CN1CCN(CC(O)COc2ccccc2)CC1 (stereo not drawn) | 8 | 5 | 14 | 4 | 5 | -3
Cc1ccc(NC(=O)Cn2nnc(C(=O)NCc3cccs3)c2N)cc1F | 10 | 8 | 4 | -2 | -4 | -16
Cc1noc(/C=C/N(C)C)c1S(=O)(=O)N(C)Cc1ccc(F)cc1 | 11 | 9 | 4 | 4 | 2 | 5
COc1c2c(c(OC)c3ccccc13)[C@]1(OC2)O[C@H](CCO)C[C@H](O)[C@H]1O | 6 | 11 | 4 | nt | nt | 2
COc1cccc(C(C(=O)NC2CCCC2)N2CCN(c3ncccc3C#N)CC2)c1OC (stereo not drawn) | 0 | nt | nt | nt | nt | nt
NC(=Nc1c([N+](=O)[O-])cnc2ccccc12)N1CCOCC1 | 4 | 1 | 4 | nt | nt | 4
CC1CCN(CCCNC(=O)c2ccc3c(=O)n(Cc4ccc(Cl)cc4)c(=S)[nH]c3c2)CC1 | 14 | 114* | -32 | -16 | 26 | -29
Cc1ccc(C)c(NC(=S)NC(NC(=O)OCc2ccccc2)C(Cl)(Cl)Cl)c1 (stereo not drawn) | 24 | -15 | 49 | 5 | 1 | 61*
CCCSc1cc(N2CCN(C)CC2)nc(-c2ccc(OC)cc2)n1 | 10 | 55* | 18 | -3 | -10 | -18
CN(/N=C/c1cc(Br)cc(Br)c1O)c1cccc(C(F)(F)F)n1 | 13 | 57* | 23 | 6 | 4 | 20
Cc1ccc2sc(N(CCCN(C)C)C(=O)c3ccc(S(=O)(=O)N(C)C)cc3)nc2c1C | 11 | 10 | 10 | 1 | -13 | -10
O=C(OCC(=O)c1cccs1)c1ccccc1 | -54 | -140 | -65 | -14 | -20 | -14
